From patent US20210230599, “STEM-LOOP COMPOSITIONS AND METHODS FOR INHIBITING INTERLEUKIN-8” (VITRISA THERAPEUTICS, INC., published 2021) come the findings set out here.

The experiment concerns the target Interleukin-8 (IL8, CXCL8), C-terminal His-tagged (Homo sapiens, UniProt P10145 SEQ:1-72). The experiment is described as follows: competition; competition TR-FRET; G18U. As to conditions: tags: C-terminal 6xHis (Sino Biological); ssRNA; 2'-F G, 2'-OMe A/C/U, 5' C6NH2, 3' idT. The method, then: To better understand the sequence requirements and to confirm the stem structures of members of the Aptamer 3 family as determined from sequence covariation analysis from both the primary and secondary (degenerate) selections, a series of variants which included mutations and deletions to the predicted stems were synthesized and screened (Table 24). Activity of each of these variants were tested using a time resolved competition TR-FRET assay in which the labeled parent Aptamer 3 was competed with increasing concentrations of unlabeled variants for binding to IL8 (FIG. 14). Briefly, 2-fold dilutions of thermally equilibrated aptamers were made in TR-FRET Buffer (50 mM MOPS, pH 7.4, 125 mM NaCl, 5 mM KCl, 50 μM CHAPS, 0.1 mg/mL BSA, 1 mM CaCl₂, and 1 mM MgCl₂). 5 μL of aptamer or control solution was added to 5 μl mix of 10 nM C-terminal His-tagged-IL8, 60 nM ALEXA FLUOR® 647-labeled Aptamer, and 5 nM anti-His-Eu (Perkin Elmer) in a black wall low volume 384 well plate (Greiner). For control, 5 μl of 1000-fold excess of unlabeled parent aptamer or 5 μl TR-FRET buffer alone was added to the mix of ALEXA FLUOR® 647-labeled aptamer, His-IL8, and anti-His-Eu. The plate was covered with a plate seal and subsequently incubated in the dark for 1 hour at room temperature. The plate was read on a Biotek CYTATION™ 5 plate reader. […]
Regarding UGAUGACGGUAGAUUACUGGUAGAGUGACCGCAUCU, the binding signal was over 10 fold worse than Aptamer 3.
